Laboratory results reported in PubChem BioAssay.
The source made the active and inactive calls.

Tests used:
[1] = system: PRMT1 (protein arginine N-methyltransferase 1); test: small molecules binding arginine methyltransferase PRMT1 – biochemical, small-molecule microarray, 635 nm fluorescence, primary screen (AID 1088); conditions: higher = more signal;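 note: binding of Prmt1 protein to compounds spotted on small-molecule microarray slides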
[2] = growth effects on S. cerevisiae YJM789 – YJM789 clinical isolate, OD600, 24 h, basal, primary screen (AID 1089); conditions: higher = more signal, called active from +8 up or from −8 down;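 note: growth of clinical yeast isolate S. cerevisiae YJM 789 seeded 1000 cells per well; test concentration not given here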
[3] = S. pombe growth modifiers, basal conditions – strain 972, OD600, 24 h, no modulator, primary screen (AID 1090);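 note: basal condition with compound alone and no growth modifier present; test concentration not given here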; conditions: S. pombe 972 growth, higher = more signal, called active from +8 up or from −8 down
[4] = budding yeast growth modifiers under rapamycin – strain BY4716, OD600, 96 h, primary screen (AID 1091); note: test concentration not given here; conditions: S. cerevisiae BY4716 + rapamycin, higher = more signal, called active from +8 up or from −8 down
[5] = molecular target: Torsin-1A-interacting protein 2 (Homo sapiens) (UniProt Q8NFQ8); test: small molecules binding lysate-expressed LULL1 – cell lysate, human LULL1 lysate, 635/667 nm fluorescence, primary screen (AID 1092); conditions: small-molecule microarray, hLULL1 lysate binding, 635 nm fluorescence; higher = more signal;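 note: probe is lysate of COS7 cells overexpressing human LULL1; score merges per-feature 667 nm fluorescence with signal-to-noise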
[6] = optical density change of DRC41 E. coli – strain DRC41, OD650, 24 h, E. coli filamentation project, primary screen (AID 1093);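 note: MC1000 strain lacking acrAB efflux and sulA so SOS filamentation is blocked; test concentration not given here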; conditions: E. coli DRC41 growth, higher = more signal, called active from +8 up or from −8 down
[7] = probe aLefty2 binding to arrayed compounds – biochemical, biotinylated probe, 635/667 nm fluorescence, primary screen (AID 1094); conditions: small-molecule microarray, higher = more signal;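 note: score merges spot fluorescence near 667 nm with spot signal-to-noise ratio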
[8] = system: Noggin (protein binding on small-molecule microarray); test: small molecules binding Noggin protein – biochemical, 635/667 nm fluorescence, primary screen (AID 1095); conditions: 635 nm fluorescence, higher = more signal;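 note: score merges 667 nm feature fluorescence with signal to noise over triplicate slides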
[9] = molecular target: Neurogenic locus notch homolog protein 3 (Homo sapiens) (UniProt Q9UM47); test: small molecules binding NOTCH3 protein – biochemical, 635/667 nm fluorescence, primary screen (AID 1096); conditions: small-molecule microarray, 635 nm fluorescence, higher = more signal
[10] = probe aEGFR binding to arrayed compounds – biochemical, biotinylated probe, 635/667 nm fluorescence, primary screen (AID 1097); conditions: small-molecule microarray, higher = more signal;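 note: probe is a biotinylated anti-EGFR antibody binding compounds printed on slides; score combines fluorescence near 667 nm and signal to noise of each spot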
[11] = system: Plasmodium falciparum Sir2 (PF13_0152, Sir2A); test: Plasmodium falciparum Sir2A binding compounds – biochemical, small-molecule microarray, 635 nm fluorescence, primary screen (AID 1098); conditions: fluorescence 635 nm, higher = more signal;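 note: score merges spot fluorescence intensity with its signal-to-noise ratio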
[12] = probe aDKK1 binding to arrayed compounds – biochemical, biotinylated probe, 635/667 nm fluorescence, primary screen (AID 1099); conditions: small-molecule microarray, higher = more signal;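 note: score merges 667nm spot fluorescence with signal to noise across triplicate slides; reference of the scale not given here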
[13] = probe aCHRDL2 binding to arrayed compounds – biochemical, biotinylated probe, 635/667 nm fluorescence, primary screen (AID 1100); conditions: small-molecule microarray, higher = more signal
[14] = change in splice reporter luminescence, either direction, cell-based, HEK293, spliceosome inhibition project, primary screen (AID 1101); conditions: HEK293 splicing luciferase reporter, 24 h, higher = more signal, called active from +8 up or from −8 down;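 note: HEK293 cells carrying a splicing-competent luciferase reporter gene; test concentration not given here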
[15] = molecular target: Fibroblast growth factor 10 (Homo sapiens) (UniProt O15520); test: compounds binding fibroblast growth factor 10 – biochemical, small-molecule microarray, 635 nm fluorescence, primary screen (AID 1102); conditions: FGF10 binding, fluorescence 635 nm, higher = more signal
[16] = system: glycogen synthase kinase-3 (GSK3A per assay name; protocol says GSK3B); test: compounds binding glycogen synthase kinase-3 – biochemical, small-molecule microarray, 635 nm fluorescence, GSK3A, primary screen (AID 1103); conditions: fluorescence 635 nm, higher = more signal; note: the record names both GSK3A and GSK3B
[17] = molecular target: Epidermal growth factor receptor (Homo sapiens) (UniProt P00533); test: compounds binding epidermal growth factor receptor – biochemical, small-molecule microarray, 635 nm fluorescence, primary screen (AID 1104); conditions: EGFR binding, higher = more signal;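 note: score merges 667 nm emission intensity with spot signal to noise over triplicate slides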
[18] = molecular target: Follistatin-related protein 3 (Homo sapiens) (UniProt O95633); test: compounds binding follistatin-related protein 3 – biochemical, small-molecule microarray, 635 nm fluorescence, primary screen (AID 1105); conditions: FSTL3 binding, higher = more signal;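 note: score merges emission near 667 nm and signal to noise per printed spot across three slides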
[19] = molecular target: Dickkopf-related protein 1 (Homo sapiens) (UniProt O94907); test: small molecules binding DKK1 protein – biochemical, small-molecule microarray, 635 nm fluorescence scan, primary screen (AID 1106); conditions: higher = more signal;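 note: score merges emission near 667 nm with signal to noise over three replicate slides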
[20] = system: Inhibin beta A chain (activin A); test: small molecules binding activin A – biochemical, small-molecule microarray, 635 nm fluorescence scan, primary screen (AID 1107); conditions: INHBA, higher = more signal;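 note: mouse activin A protein probed at 4.33 µg/mL on printed slides; score merges bound-protein fluorescence near 667 nm with spot signal-to-noise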

Chain of Torsin-1A-interacting protein 2 (Homo sapiens) (Q8NFQ8 whole entry, looked up): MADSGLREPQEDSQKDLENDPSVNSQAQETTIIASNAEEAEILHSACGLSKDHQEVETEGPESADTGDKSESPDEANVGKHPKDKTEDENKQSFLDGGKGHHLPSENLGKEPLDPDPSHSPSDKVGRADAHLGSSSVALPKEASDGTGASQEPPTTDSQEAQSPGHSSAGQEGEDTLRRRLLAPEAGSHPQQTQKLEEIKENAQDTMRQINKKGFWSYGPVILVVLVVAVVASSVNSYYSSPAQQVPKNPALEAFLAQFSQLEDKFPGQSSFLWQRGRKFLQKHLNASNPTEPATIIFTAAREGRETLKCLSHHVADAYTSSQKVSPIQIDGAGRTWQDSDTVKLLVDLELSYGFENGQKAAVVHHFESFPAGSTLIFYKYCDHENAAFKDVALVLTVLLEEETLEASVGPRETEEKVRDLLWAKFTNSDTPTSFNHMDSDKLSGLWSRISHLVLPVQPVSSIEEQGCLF
Chain of Fibroblast growth factor 10 (Homo sapiens) (O15520 whole entry, looked up): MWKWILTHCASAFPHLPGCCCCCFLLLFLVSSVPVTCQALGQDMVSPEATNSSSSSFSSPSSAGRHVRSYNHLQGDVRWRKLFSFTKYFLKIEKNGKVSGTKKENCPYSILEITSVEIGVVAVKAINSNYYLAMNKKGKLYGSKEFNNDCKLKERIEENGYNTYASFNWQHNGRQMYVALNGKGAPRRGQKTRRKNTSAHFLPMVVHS
Chain of Epidermal growth factor receptor (Homo sapiens) (P00533 whole entry, looked up): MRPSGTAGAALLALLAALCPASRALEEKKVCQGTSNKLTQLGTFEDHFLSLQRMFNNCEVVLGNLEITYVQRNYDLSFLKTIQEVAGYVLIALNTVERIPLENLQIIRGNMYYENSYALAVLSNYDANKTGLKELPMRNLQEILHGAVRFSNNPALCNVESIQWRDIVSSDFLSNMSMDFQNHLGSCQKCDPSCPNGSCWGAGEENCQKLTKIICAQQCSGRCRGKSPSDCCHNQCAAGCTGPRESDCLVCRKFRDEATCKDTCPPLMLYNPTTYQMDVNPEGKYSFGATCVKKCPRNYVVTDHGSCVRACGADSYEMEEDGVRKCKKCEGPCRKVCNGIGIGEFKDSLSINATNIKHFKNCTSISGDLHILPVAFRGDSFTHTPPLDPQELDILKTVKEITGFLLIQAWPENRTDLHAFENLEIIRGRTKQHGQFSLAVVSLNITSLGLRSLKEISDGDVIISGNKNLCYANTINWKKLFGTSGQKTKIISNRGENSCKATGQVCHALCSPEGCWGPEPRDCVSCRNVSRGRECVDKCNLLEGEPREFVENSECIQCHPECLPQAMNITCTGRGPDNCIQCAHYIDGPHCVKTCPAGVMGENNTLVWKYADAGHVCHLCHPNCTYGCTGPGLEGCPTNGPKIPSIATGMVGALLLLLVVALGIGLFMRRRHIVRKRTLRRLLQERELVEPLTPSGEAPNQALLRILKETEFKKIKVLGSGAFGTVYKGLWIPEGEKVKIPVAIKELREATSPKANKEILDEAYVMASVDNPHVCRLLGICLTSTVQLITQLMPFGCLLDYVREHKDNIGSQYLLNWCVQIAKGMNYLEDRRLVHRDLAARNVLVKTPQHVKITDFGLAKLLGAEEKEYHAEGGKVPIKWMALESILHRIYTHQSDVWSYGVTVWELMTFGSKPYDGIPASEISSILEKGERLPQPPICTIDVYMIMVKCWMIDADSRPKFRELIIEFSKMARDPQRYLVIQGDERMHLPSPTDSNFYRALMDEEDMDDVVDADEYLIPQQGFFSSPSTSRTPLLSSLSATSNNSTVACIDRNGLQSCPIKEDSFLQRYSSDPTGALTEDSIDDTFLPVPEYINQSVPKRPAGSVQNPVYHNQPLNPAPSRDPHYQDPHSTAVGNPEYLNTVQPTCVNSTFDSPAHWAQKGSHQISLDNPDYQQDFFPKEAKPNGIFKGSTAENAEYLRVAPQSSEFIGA
Chain of Neurogenic locus notch homolog protein 3 (Homo sapiens) (Q9UM47 whole entry, looked up): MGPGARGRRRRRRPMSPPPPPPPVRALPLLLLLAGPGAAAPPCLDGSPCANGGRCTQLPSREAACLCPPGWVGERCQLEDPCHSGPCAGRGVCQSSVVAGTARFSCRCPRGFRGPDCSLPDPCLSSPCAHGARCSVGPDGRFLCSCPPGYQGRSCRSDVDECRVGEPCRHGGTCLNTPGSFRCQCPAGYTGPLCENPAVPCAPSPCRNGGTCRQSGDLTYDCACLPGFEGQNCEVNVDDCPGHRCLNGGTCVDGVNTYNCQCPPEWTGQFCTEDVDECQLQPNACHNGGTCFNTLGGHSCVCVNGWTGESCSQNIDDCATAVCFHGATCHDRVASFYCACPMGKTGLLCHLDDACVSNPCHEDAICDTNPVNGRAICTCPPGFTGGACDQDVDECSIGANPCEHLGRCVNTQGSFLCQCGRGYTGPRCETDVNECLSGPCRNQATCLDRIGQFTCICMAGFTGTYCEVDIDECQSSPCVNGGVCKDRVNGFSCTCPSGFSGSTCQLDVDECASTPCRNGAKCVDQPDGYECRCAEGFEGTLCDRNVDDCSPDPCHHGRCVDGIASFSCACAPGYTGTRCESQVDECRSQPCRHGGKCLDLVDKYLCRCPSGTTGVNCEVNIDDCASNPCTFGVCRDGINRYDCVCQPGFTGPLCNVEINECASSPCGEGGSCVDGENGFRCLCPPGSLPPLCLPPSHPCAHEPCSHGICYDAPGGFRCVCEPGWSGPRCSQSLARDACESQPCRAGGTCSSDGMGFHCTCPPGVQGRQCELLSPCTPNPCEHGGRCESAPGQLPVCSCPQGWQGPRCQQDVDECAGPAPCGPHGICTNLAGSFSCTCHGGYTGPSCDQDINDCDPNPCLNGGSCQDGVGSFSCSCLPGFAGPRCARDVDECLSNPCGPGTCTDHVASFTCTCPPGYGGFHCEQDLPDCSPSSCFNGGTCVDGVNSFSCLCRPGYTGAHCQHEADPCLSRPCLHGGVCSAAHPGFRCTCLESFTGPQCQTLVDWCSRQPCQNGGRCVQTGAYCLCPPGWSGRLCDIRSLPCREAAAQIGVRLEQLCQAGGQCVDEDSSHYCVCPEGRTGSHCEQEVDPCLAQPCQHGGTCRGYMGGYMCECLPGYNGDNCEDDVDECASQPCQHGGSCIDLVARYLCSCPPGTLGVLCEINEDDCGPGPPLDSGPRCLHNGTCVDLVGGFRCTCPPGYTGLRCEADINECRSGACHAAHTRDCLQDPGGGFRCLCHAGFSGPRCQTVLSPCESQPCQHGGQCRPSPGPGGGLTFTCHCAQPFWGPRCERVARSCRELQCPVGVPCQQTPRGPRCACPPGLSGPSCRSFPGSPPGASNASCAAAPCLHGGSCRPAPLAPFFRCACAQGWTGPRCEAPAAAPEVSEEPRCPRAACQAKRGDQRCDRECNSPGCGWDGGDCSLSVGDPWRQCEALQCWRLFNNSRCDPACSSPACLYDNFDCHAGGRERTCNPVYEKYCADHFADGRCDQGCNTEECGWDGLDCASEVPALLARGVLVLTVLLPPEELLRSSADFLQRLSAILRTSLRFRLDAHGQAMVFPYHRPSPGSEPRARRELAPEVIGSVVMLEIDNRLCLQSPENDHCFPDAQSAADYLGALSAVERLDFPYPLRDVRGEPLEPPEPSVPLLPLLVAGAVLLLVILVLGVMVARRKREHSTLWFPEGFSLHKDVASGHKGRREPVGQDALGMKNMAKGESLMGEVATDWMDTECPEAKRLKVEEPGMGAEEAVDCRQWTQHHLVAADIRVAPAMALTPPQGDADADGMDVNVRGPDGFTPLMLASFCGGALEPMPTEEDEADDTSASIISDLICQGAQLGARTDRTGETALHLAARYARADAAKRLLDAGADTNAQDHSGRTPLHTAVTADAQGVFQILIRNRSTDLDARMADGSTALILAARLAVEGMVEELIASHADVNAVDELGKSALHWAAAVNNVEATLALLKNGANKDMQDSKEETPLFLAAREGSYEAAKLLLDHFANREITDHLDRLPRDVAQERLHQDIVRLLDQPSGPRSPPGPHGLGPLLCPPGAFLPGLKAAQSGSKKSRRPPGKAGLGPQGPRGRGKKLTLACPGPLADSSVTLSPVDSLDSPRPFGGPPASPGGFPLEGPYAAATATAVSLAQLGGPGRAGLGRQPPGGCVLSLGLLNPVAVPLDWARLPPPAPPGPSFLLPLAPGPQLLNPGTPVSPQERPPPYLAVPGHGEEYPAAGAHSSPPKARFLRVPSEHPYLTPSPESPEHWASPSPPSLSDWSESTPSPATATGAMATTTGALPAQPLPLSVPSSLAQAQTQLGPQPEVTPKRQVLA
Chain of Dickkopf-related protein 1 (Homo sapiens) (O94907 whole entry, looked up): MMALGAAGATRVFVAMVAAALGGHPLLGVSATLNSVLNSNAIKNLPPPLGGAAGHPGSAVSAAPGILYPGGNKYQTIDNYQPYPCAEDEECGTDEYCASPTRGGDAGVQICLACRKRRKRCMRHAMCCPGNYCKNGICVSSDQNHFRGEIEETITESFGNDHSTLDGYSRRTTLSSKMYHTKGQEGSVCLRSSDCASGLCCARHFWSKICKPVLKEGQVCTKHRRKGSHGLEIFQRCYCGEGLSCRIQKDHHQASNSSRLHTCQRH
Chain of Follistatin-related protein 3 (Homo sapiens) (O95633 whole entry, looked up): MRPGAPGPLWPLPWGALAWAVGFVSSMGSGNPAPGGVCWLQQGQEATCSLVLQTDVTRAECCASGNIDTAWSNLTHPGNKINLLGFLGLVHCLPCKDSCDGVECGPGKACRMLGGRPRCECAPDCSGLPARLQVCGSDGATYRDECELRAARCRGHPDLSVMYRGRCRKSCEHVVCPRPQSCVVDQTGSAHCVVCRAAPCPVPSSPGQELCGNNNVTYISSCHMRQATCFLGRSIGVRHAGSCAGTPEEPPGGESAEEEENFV

Compound	composite z-score [1]	z-score [2]	z-score [3]	z-score [4]	composite z-score [5]	z-score [6]	composite z-score [7]	composite z-score [8]	composite z-score [9]	composite z-score [10]	composite z-score [11]	composite z-score [12]	composite z-score [13]	z-score [14]	composite z-score [15]	composite z-score [16]	composite z-score [17]	composite z-score [18]	composite z-score [19]	composite z-score [20]
C=C(CCCC)/C(=C/C[C@H](OC(C)=O)c1ccc(OCCO)cc1)c1cnc2ccccc2c1	1.53	-1.1 (inactive)	-1.83 (inactive)	-0.434 (inactive)	1.92	1 (inactive)	-0.138	1.04	0.727	-0.0824	0.641	-0.182	-0.0866	0.299 (inactive)	0.672	0.209	0.384	1.12	0.446	1.53
COC(=O)c1c(CC[C@@H](CO)NC(=O)NCCc2c[nH]c3ccccc23)oc(C(=O)Cc2ccccc2)c1C(=O)OC	0.578	0.433 (inactive)	0.215 (inactive)	-1.62 (inactive)	1.53	0.528 (inactive)	-0.117	0.145	0.316	-0.126	0.176	-0.281	-0.805	-0.251 (inactive)	0.48	0.429	0.398	0.321	0.263	0.553
O=C1OCCC=C[C@H]2OC34C=CCN(CCN5CCOCC5)C(=O)[C@H]3N(CCCCCO)C(=O)[C@@H]4C12 (stereo not given in full)	1.48	-0.776 (inactive)	-0.0455 (inactive)	-0.379 (inactive)	3.34	0.444 (inactive)	-0.138	0.0669	0.193	-0.158	1.44	-0.235	-0.111	-0.78 (inactive)	-0.35	0.454	-0.509	-0.379	-0.041	-0.309
COCC(=C=CC[C@H](O)c1cccc(OCCO)c1)C[C@H](O)c1cc(Cl)cc(Cl)c1O	1.54	1.11 (inactive)	-0.6 (inactive)	-0.225 (inactive)	1.29	0.706 (inactive)	-0.143	0.908	1.04	0.0837	0.516	-0.0921	-0.174	0.102 (inactive)	1.55	1.17	0.331	0.785	0.551	0.712
C=CCNC(=O)[C@@H]1[C@H]2C(=O)O[C@H](c3ccccc3)[C@H](c3ccccc3)N2[C@H](c2ccc(OCCO)cc2)[C@@]12C(=O)N(C(=O)OCCOC)c1ccc(C#CCNC(N)=O)cc12	1.4	2.15 (inactive)	-0.221 (inactive)	3.97 (inactive)	1.61	1.98 (inactive)	0.0565	0.954	1.13	-0.0069	1.43	0.478	0.747	0.184 (inactive)	0.704	0.549	0.555	0.898	0.554	1.2
CCCCC(=C=CC[C@@H](O)c1cccc(OCCO)c1)C[C@@H](O)c1ccccn1	1.55	-0.937 (inactive)	-0.606 (inactive)	-0.725 (inactive)	2.07	0.149 (inactive)	-0.207	1.46	1.01	-0.099	1.6	-0.132	-0.387	-0.123 (inactive)	1.06	0.839	-0.181	1.07	0.168	0.869
CCCC(=O)N(CCc1c[nH]c2ccccc12)[C@@H]1CC(C(=O)NCCO)=C[C@H](Oc2c(I)cc(CO)cc2OC)[C@H]1O	0.234	0.5 (inactive)	-0.713 (inactive)	-0.241 (inactive)	1.42	1.55 (inactive)	-0.157	0.259	-0.0693	-0.0708	-0.575	-0.334	-0.516	-0.125 (inactive)	-0.0122	-0.431	0.164	0.0027	0.404	0.181
O=C1OCC=C[C@H]2OC34C=CCN(Cn5nnc6ccccc65)C(=O)[C@H]3N(CCCCCO)C(=O)[C@@H]4[C@@H]12 (stereo not given in full)	-0.0541	-0.314 (inactive)	0.421 (inactive)	-0.582 (inactive)	2.81	1.65 (inactive)	0.484	-0.525	-0.475	-0.108	0.665	0.26	0.586	-0.313 (inactive)	-0.658	-0.614	-1.31	-0.77	-1.29	-0.212
O=C(NC1CC1)[C@@H]1c2ccccc2C(=O)N(Cc2cc(F)cc(C(F)(F)F)c2)[C@H]1c1ccc(CO)cc1	1.35	-1.02 (inactive)	-1.15 (inactive)	-0.926 (inactive)	2.85	-0.213 (inactive)	0.0351	0.235	-0.418	-0.177	1.62	-0.284	0.447	0.191 (inactive)	-0.216	0.296	-1.18	-0.317	-0.666	-0.142
C=CCOC(=O)[C@H]1[C@@H]2C(=O)O[C@@H](c3ccccc3)[C@@H](c3ccccc3)N2[C@@H](c2ccc(OCCOC(=O)[C@H]3C[C@H]4C(=O)N[C@@H](CCCCN(C)C)C(=O)N4[C@H]3c3cccc(OCCO)c3)cc2)[C@]12C(=O)Nc1ccc(I)cc12	1.54	1.71 (inactive)	-1.05 (inactive)	1.71 (inactive)	2.84	-1.36 (inactive)	-0.129	1.67	1.06	-0.15	0.79	-0.267	-0.254	1.52 (inactive)	1.32	1.16	0.527	1.46	1.07	1.11
